Hits are enriched below; roughly 4.6% of the tested compounds scored in any of these assays.
PfHsp90 set2: reduces growth (ATP signal) of yeast expressing P. falciparum Hsp90; 0.32% of 310,000 active; AID 504621; S. cerevisiae expressing PfHsp90, BacTiter-Glo ATP, 48 h; yeast lacking PDR1 and PDR3 efflux regulators; inhibition, % at 9.4 µM;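 active = every replicate shows inhibition above about 80%, whatever the replicate mean, limit read from the data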;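 also: 0% = DMSO neutral controls and 100% = 20 µM radicicol positive controls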
SKKanGAS inh: blocks kanamycin growth of S. pyogenes SKKanGAS strain | inhibition, % at 7.5 µM | BacTiter-Glo, 6 h | 1.3% of 300,000 active;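 active = mean replicate score, as percent of positive control median, at least 50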;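 also: strain carries kanamycin resistance gene driven by streptokinase promoter and grows in 40 µg/ml kanamycin; loss of luminescence reflects streptokinase promoter inhibition or plain growth inhibition; 0% = median of DMSO wells and 100% = positive control at its reference dose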
NLRP3 yeast inh: inhibitors of NALP3 inflammasome in yeast; inhibition, % at 10 µM; 0.39% of 330,000 active; Yeast reconstituted NLRP3/ASC/caspase-1, beta-gal luminescence, 24 h; AID 2825;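 active = inhibition of 50% or more; inactive = inhibition below 50%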;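 also: plate controls were induced DMSO wells for no effect and uninduced yeast grown without galactose for full effect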
tim10-1 inh: tim10-1 yeast growth inhibition | S. cerevisiae tim10-1 ts strain growth, BacTiter-Glo, 24 h | inhibition, % at 20 µM | 2.2% of 330,000 active;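 active = inhibition of at least 40%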;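 also: mutant grown at 25 °C; 0% = DMSO wells with yeast and 100% = wells holding no yeast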
TIM10 inh: growth inhibitors of TIM10 yeast strain. S. cerevisiae TIM10 strain growth, BacTiter-Glo luminescence, 24 h. inhibition, % at 10 µM. 1.4% of 330,000 active;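 active = inhibition of 40% or more at the single tested concentration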;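 also: wild-type TIM10 isogenic control strain grown at permissive 25 °C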
tim23-1 inh: growth inhibitors of tim23-1 mutant yeast. inhibition, % at 20 µM. S. cerevisiae tim23-1 growth, BacTiter-Glo luminescence, 24 h. 1.3% of 330,000 active. AID 463212;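 active = growth inhibition of the mutant yeast at or above 50%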;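 also: temperature-sensitive mutant grown at 25 °C; plate controls were DMSO-treated mutant yeast for no effect and medium wells lacking yeast for full effect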
tim10-1 confirm: confirmation of tim10-1 mutant yeast growth inhibitors. shares compounds with tim10-1 inh. S. cerevisiae tim10-1 ts strain growth, BacTiter-Glo, 24 h. inhibition, % at 20 µM. 56% of 7,400 active. AID 463213;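 active = inhibition of yeast growth at or above a set limit in either of two repeat tests at 20 µM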;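 also: tim10-1 mutant grown at permissive 25 °C to find synthetic lethal compounds; 0% = DMSO yeast wells and 100% = medium wells without yeast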
Starred values were filed as active, the others as inactive; . = no result given.

SMILES | PfHsp90 set2 | SKKanGAS inh | NLRP3 yeast inh | tim10-1 inh | TIM10 inh | tim23-1 inh | tim10-1 confirm
CCN1C(=O)C2(C(C#N)=C(N)Oc3c2c(C)nn3-c2ccccc2)c2ccccc21 (stereo not drawn) | . | -3 | 0 | 64* | 33 | 39 | 62*
Cc1ccc(-n2c(Cc3ccccc3)n[nH]c2=S)cc1 | . | -2 | 14 | 40* | 8 | 5 | 20
O=C(/C=C(/c1ccc(Cl)cc1)n1cncn1)c1ccccc1 | 9 | -3 | -2 | 43* | 19 | 36 | 31*
Cc1c(-c2ccc(Cl)cc2)oc(=O)c2c(N)n(-c3ccccc3)nc12 | -12 | 43 | 12 | 27 | -14 | -4 | .
CC(=O)Oc1ccc(N2C(=O)C3C4C=CC(CO)(O4)C3C2=O)cc1 (stereo not drawn) | -78 | 1 | 14 | -1 | -6 | 7 | .
Cc1ccc(-n2c(SC3CCOC3=O)nc3ccccc3c2=O)cc1 (stereo not drawn) | . | -5 | 4 | 13 | 17 | 30 | .
Cc1c(-c2nc3ccccc3[nH]2)cnn1C | -19 | . | 17 | -41 | 3 | 0 | .
C=C1CCC[C@]2(C)C[C@H]3OC(=O)C(CN4CCCCC4CO)[C@H]3CC12 (stereo partly drawn) | -21 | 1 | -81 | 48* | 26 | 46 | 37*
O=C(CSc1nnc(NC(=O)C2CC2)s1)Nc1ccccc1Cl | 12 | 0 | 7 | -19 | 10 | 0 | .
CN(C)CCCN(C(=O)c1ccc([N+](=O)[O-])s1)c1nc2cc3c(cc2s1)OCCO3 | -1 | 3 | 28 | 43* | 31 | 21 | 39*
c1ccc(-c2csc3ncnc(-n4cnc5ccccc54)c23)cc1 | 5 | -12 | 5 | 42* | 23 | 36 | 32*
COc1ccc(-c2c(C)nn3c(N4CCN(Cc5ccccc5)CC4)cc(C)nc23)cc1OC | 13 | 2 | 20 | 34 | 15 | 41 | .
N#CC1(Nc2ccccc2)C(=O)Nc2ccccc21 (stereo not drawn) | 6 | 17 | 18 | 12 | -7 | 19 | .
CC(C)(C)Nc1nc(Cl)nc(NC(C)(C)C)n1 | 3 | -1 | -22 | 44* | 14 | 24 | 20
CCS(=O)(=O)c1cc([N+](=O)[O-])c(Sc2ccccc2NC(C)=O)s1 | -13 | -11 | -27 | 11 | 7 | 7 | .
CSCCC(=O)N1CCCC(CNC(=O)c2ccc(-c3ccccc3)cc2)C1 (stereo not drawn) | -10 | -11 | 11 | 40* | 23 | 33 | 28
O=S(=O)(Nc1c(O)ccc2ccccc12)c1cccc2ccccc12 | -50 | 18 | 0 | 44* | 27 | 37 | 32
O=c1cc(Cn2ccnc2)c2cc(O)ccc2o1 | 10 | 9 | 11 | 13 | -11 | 12 | .
Cc1noc(C)c1C(=O)OC(C)C(=O)NC(C)c1ccc(Cl)cc1Cl (stereo not drawn) | 22 | . | 15 | 19 | 8 | 14 | .
CC(C)(C)NC(=O)COc1ccc2oc3c(c2c1)CCCC3 | -38 | -9 | 28 | 14 | -3 | 21 | .
COc1ccc(Nc2nc(N)c(C(=O)c3ccc(OC)cc3)s2)cc1 | -42 | 12 | 16 | 44* | 20 | 37 | 0
COc1ccc(O)c(/C=N/NC(=O)c2ccc(CSc3nc(C)cc(C)n3)cc2)c1 | 10 | 16 | 15 | 19 | 11 | 25 | .
CCSC(=O)CCCCCCCCCCCO | 12 | 3 | 49 | 40* | 15 | 26 | 36*
CN1C(C(=O)NCc2ccc(OC(F)(F)F)cc2)CC2Cn3c(nc4ccccc43)C21 (stereo not drawn) | 5 | -1 | 12 | 28 | 15 | 22 | .
O=S(=O)(CCNCc1ccco1)NC1CCCCC1 | -32 | . | . | . | . | . | .
Cc1cc(=O)oc2cc(OCc3ccc(C(=O)N4CCN(c5ccccc5)CC4)cc3)ccc12 | 22 | 24 | 23 | 43* | 7 | 18 | 13
Cc1ccccc1-c1nc2sc(C)c(C)c2c(=O)o1 | -14 | 7 | 14 | 3 | -22 | 12 | .
Cc1cccc(OCCNc2cc(N3CCN(C)CC3)ccc2[N+](=O)[O-])c1 | 35 | -2 | 42 | 29 | 20 | 24 | .
